Screens as filed in PubChem BioAssay.
KB-V1 MDR tox: qHTS assay for MDR1-selective chemotherapeutics: Primary screen using the drug-selected MDR subline cells KB-V1 | hit rate 3.4% among 400,000 | Potency, µM (series often up to 46.1 µM), usual class: cytotoxic | KB-V1 MDR cells viability, CellTiter-Glo, 72 h | AID 1347076, 2019; also: nearly all actives have a fitted effect of over 60% in size
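KB-V1, DMEM (no phenol red) + 10% FBS; cpd pin-transferred, titration series; 72 h, 37 degrees C; CellTiter-Glo, luminescence. Data normalized, curve-fit.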
KB-3-1 tox: qHTS assay for MDR1-selective chemotherapeutics: Primary screen using the parental adenocarcinoma cell KB-3-1 | Potency, µM (highest dose often 46.1 µM), most hits filed as cytotoxic | KB-3-1 viability, CellTiter-Glo ATP luminescence, 72 h | hit rate 1.4% among 400,000; also: nearly all actives have a fitted effect of over 60% in size
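Cytotoxicity in the drug-sensitive parental line KB-3-1 was scored as loss of CellTiter-Glo luminescence following 72 h incubation with compound. Values come from curve fitting of normalized concentration-response data.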
DT40 TDP1 CPT: qHTS for Inhibitors of human tyrosyl-DNA phosphodiesterase 1 (TDP1): qHTS in cells in presence of CPT; chicken DT40 Tdp1-/-;hTDP1 cells + 20 nM CPT, ATP luminescence, 48 h; Potency, µM (titrated, usually from 46.2 µM), hits mostly inhibitors; hit rate 12% among 420,000; also: nearly all actives have a fitted effect of over 55% in size
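Cell growth measured by CellTiter-Glo luminescence after a minimum 48 h, 37 C compound exposure with 20 nM CPT in Tdp1-knockout DT40 cells stably expressing hTDP1, seeded 400/well; qHTS titration format.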
HT1080NT lethal: qHTS for induction of synthetic lethality in tumor cells producing 2HG: qHTS for the HT-1080-NT fibrosarcoma cell line | Potency, µM (top dose mostly 46.1 µM), most hits filed as cytotoxic | HT-1080-NT fibrosarcoma viability, CellTiter-Glo ATP luminescence, 48 h | hit rate 1.6% among 360,000;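 also: NT is the 2HG producing partner of a matched IDH1 knockdown line; nearly all actives have a fitted effect of over 55% in size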
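HT-1080-NT fibrosarcoma cells (2HG-overproducing), 750 cells/well in RPMI with 5% FBS, dosed after 2 h and incubated 48 h at 37C. CellTiter-Glo luminescence normalized to DMSO and no-cell wells; concentration-response curves fitted and classed.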
HT1080 IDH1KD tx: qHTS for induction of synthetic lethality in tumor cells producing 2HG: qHTS for the HT-1080-IDH1KD cell line; AID 686971, 2013; HT-1080 IDH1 knockdown viability, ATP luminescence, 48 h; hit rate 2% among 360,000; Potency, µM (series often up to 46.1 µM), usual class: cytotoxic
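After a 2 h attachment period, IDH1KD HT-1080 cells took pin-transferred compound for 48 h at 37 °C; ATP-based luminescence after 10 min room-temperature reagent incubation reported viability.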
DT40 TDP1 no CPT: qHTS for Inhibitors of human tyrosyl-DNA phosphodiesterase 1 (TDP1): qHTS in cells in absence of CPT | DT40 Tdp1-/- hTDP1 cells, no CPT, ATP luminescence, 48 h | Potency, µM (titrated, usually from 46.2 µM), hits mostly inhibitors | hit rate 15% among 420,000 | AID 686978, 2013; also: nearly all actives have a fitted effect of over 55% in size
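Compound effects on proliferation are scored in DT40 Tdp1-/-;hTDP1 cells in the absence of CPT. ATP levels (CellTiter-Glo luminescence) are recorded after a ≥48 hr, 37 °C incubation.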
Of the large screens only hits and unclear results are named; the others gave an inactive call; ! = not confirmed by another sample. In the library only some 19% were active in any assay of this set; here they are far more common. Calls follow the shape of the dose curve; as a rule, active = well fitted curve in the direction sought with a large enough effect; inconclusive = small, poorly fitted or top-dose-only effect, or another doubt; inactive = no such curve, though single readings can be large; an effect the other way counts as inactive or inconclusive.

CCCNC(=O)CCc1nnc2ccc(N3CCN(c4cccc(OC)c4)CC3)nn12	DT40 TDP1 no CPT inconclusive (no result: KB-V1 MDR tox, KB-3-1 tox, HT1080NT lethal, HT1080 IDH1KD tx)
O=C(/C=C/c1ccco1)NC(=S)Nc1ccc(C(=O)O)cc1	none
COc1cc(-c2noc(C)c2C#Cc2ccsc2)cc(OC)c1OC	KB-V1 MDR tox 3.26µM!, KB-3-1 tox inconclusive, DT40 TDP1 CPT 0.708µM!, HT1080NT lethal inconclusive, HT1080 IDH1KD tx 0.517µM, DT40 TDP1 no CPT 0.92µM
COc1ccccc1N(C)S(=O)(=O)c1ccc(C(=O)NCC(C)C)cc1	KB-V1 MDR tox 23µM, DT40 TDP1 no CPT inconclusive
COc1cc(CNC2CCCCCCC2)cc(Cl)c1OCC(N)=O	none
O=C(/C=C/c1ccccc1)Nc1cccc(C(=O)NCCc2ccccc2)c1	DT40 TDP1 CPT inconclusive, HT1080 IDH1KD tx inconclusive, DT40 TDP1 no CPT inconclusive
CC(NC(=O)c1ccc(-c2ccccc2)cc1)C(c1ccccc1)N1CCOCC1 (configuration not stated)	KB-3-1 tox inconclusive, DT40 TDP1 CPT inconclusive, HT1080NT lethal inconclusive, DT40 TDP1 no CPT 13µM
COc1ccc(-c2cc3nc(-c4ccccc4)cc(N4CCCC(O)C4)n3n2)cc1 (configuration not stated)	DT40 TDP1 CPT 16.4µM, HT1080NT lethal inconclusive, HT1080 IDH1KD tx 20.6µM, DT40 TDP1 no CPT 11.6µM
COc1cccc(/C=N/N2CCOCC2)c1O	none
C#CCN(C[C@@H]1[C@@H](OC(=O)NCCCCCC)[C@@H](OC(=O)NCCCCCC)Cn2c(=O)n(CCCCCC)c(=O)n21)S(=O)(=O)c1ccc(C)cc1	KB-V1 MDR tox inconclusive, DT40 TDP1 CPT inconclusive, DT40 TDP1 no CPT inconclusive
Cc1cnc(C)c(Nc2nc(C(N)c3ccccc3)cs2)n1 (configuration not stated)	DT40 TDP1 CPT inconclusive, HT1080NT lethal inconclusive, HT1080 IDH1KD tx inconclusive, DT40 TDP1 no CPT inconclusive
Cc1ccc(NC(=O)NCCN2CCN(c3ccccc3)CC2)cc1Cl	DT40 TDP1 CPT inconclusive, HT1080 IDH1KD tx inconclusive, DT40 TDP1 no CPT inconclusive
C=CCC[C@@H](Cc1ccc(F)cc1)C(=O)OC[C@@H]1CCCN1C(=O)[C@H](CC=C)CC(=O)N[C@H](CO)Cc1ccccc1	KB-V1 MDR tox inconclusive, KB-3-1 tox inconclusive, DT40 TDP1 CPT inconclusive, DT40 TDP1 no CPT 18.4µM
NC(=O)c1nn2c(C(F)(F)F)cc(-c3ccc(Br)cc3)nc2c1Cl	DT40 TDP1 CPT inconclusive, DT40 TDP1 no CPT inconclusive (no result: HT1080NT lethal, HT1080 IDH1KD tx)
COc1cc(CNC2CCCC2)cc(Cl)c1OCc1ccc(F)cc1	KB-V1 MDR tox inconclusive, KB-3-1 tox inconclusive, DT40 TDP1 CPT inconclusive, HT1080NT lethal 16.4µM, HT1080 IDH1KD tx 20.6µM, DT40 TDP1 no CPT 14.6µM
C/C(=N/Nc1ccc(C(=O)O)cc1)c1ccc(O)c(O)c1O	DT40 TDP1 CPT 15µM, DT40 TDP1 no CPT 15µM
Cc1ccc2cc(C)c(SCC(=O)NCc3ccco3)nc2c1	KB-V1 MDR tox inconclusive, DT40 TDP1 no CPT inconclusive
CCOC(=O)Cc1c(C)nc2c(-c3ccc(Cl)cc3)c(C)[nH]n2c1=O	KB-V1 MDR tox inconclusive, KB-3-1 tox inconclusive, DT40 TDP1 CPT 23µM, HT1080NT lethal 13µM, HT1080 IDH1KD tx 10µM, DT40 TDP1 no CPT 23µM
CCOC(=O)c1cnc(-n2nc(C)cc2C)nc1NCc1ccccc1	KB-V1 MDR tox 0.92µM, KB-3-1 tox inconclusive, DT40 TDP1 CPT 3.3µM, DT40 TDP1 no CPT 5.2µM
CCc1ccc(NC(=O)CSc2nc3ccccc3c(=O)n2CCCC(=O)NCCCN2CCOCC2)cc1	HT1080NT lethal inconclusive, HT1080 IDH1KD tx 18µM, DT40 TDP1 no CPT inconclusive
CC(C)c1ccc(NC(=O)C2(C)Cc3c(-c4ccc(C(N)=O)cc4)ccnc3O2)cc1 (configuration not stated)	DT40 TDP1 CPT 16.4µM, DT40 TDP1 no CPT 16.4µM
C/C(=N\NC(=O)c1cccc(N/N=C(\C)c2ccco2)c1)c1ccco1	KB-V1 MDR tox inconclusive, DT40 TDP1 no CPT inconclusive
